# HCMV inh: inhibitors of human cytomegalovirus | HFF cells, HCMV-luciferase reporter, 72 h; stronger effect = lower value | activity change, negative = inhibition, % at 57.5 µM | hit rate 4.5% among 410,000; in the data active means activity change below about -60%; inconclusive means no clear call, values can overlap the other calls; inactive means above about -39%
#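 Steps: HFFs plated, 16 h 37C; compounds added; HCMV-luciferase added to MOI 1 PFU/cell; 72 h 37C; OneGlo reagent, 5 min room temperature; luminescence read, normalized to controls.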
# Pf growth 96h: inhibits malaria parasite growth, 96 h. Potency, µM (titrated, usually from 28.7 µM), hits mostly inhibitors. hit rate 6.9% among 320,000. P. falciparum luciferase reporter growth, 96 h
#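 Two parasite generations (96 h, 37 C, 5% CO2) of compound exposure in infected erythrocytes (0.05% parasitemia, 2% hematocrit). Luciferase-reporter P. falciparum; decreased luminescence indicates inhibited growth, aimed at apicoplast-acting delayed death.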
# HCV inhibitor: inhibitors of hepatitis C virus infection; hit rate 3.4% among 340,000; Potency, µM (top dose mostly 41.8 µM), hits mostly inhibitors; AID 651820; Huh7.5.1 HCVcc-Cre infection, luciferase reporter, 44 h
#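 Cells seeded at 1,000/well and cultured 4 h, then compounds added followed by HCVcc-Cre virus (~0.5 moi). After 44 h further culture, luciferase substrate was added, plates held 15 min at room temperature, and luminescence read for 15 sec.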
# Pf growth 48h: inhibits P. falciparum growth in the first generation, 48 h; P. falciparum luciferase growth in erythrocytes, 48 h; hit rate 5.9% among 310,000; Potency, µM (titrated, usually from 28.7 µM), most hits filed as inhibitors
#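 Cell-based growth assay: transgenic P. falciparum expressing firefly luciferase, cultured in red cells within RPMI 1640 containing 0.5% w/v Albumax, 24 mM bicarbonate and gentamycin. A drop in luciferase activity indicates inhibition.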
# Hits are given with their value; - = inactive; ? = inconclusive; . = not tested or not shown. Shown are actives, neighbours in structure and some others; about 13% of the full set was active somewhere. Unless noted, the call rests on the fitted dose curve; in most records, active means well fitted inhibition curve with a large enough effect; inconclusive means small, poorly fitted or top-dose-only effect, or another doubt; inactive means no such curve, though single readings can be large or run the other way.
SMILES,HCMV inh,Pf growth 96h,HCV inhibitor,Pf growth 48h
Cc1ccc(NC2=C(N3CCOCC3)C(=O)c3ccccc3C2=O)cc1,-,2.6µM,?,2.1µM
COc1cc2c(cc1OC)C(C1C(=O)CCCC1=O)N(C(=O)CCl)CC2 (stereo unspecified),-,-,-,-
C1=Nc2c(Nc3ccccc3)ncnc2Oc2ccccc21,-,13.1µM,?,-
CCn1c(SCC(=O)C(C)(C)C)nnc1-c1cnccn1,-,-,-,-
COc1ccccc1CCn1c(N)c(C#N)c2nc3ccccc3nc21,?,?,-,9.3µM
Cc1ccccc1S(=O)(=O)N(C)C[C@H]1OCc2cnnn2CCCC(=O)N([C@H](C)CO)C[C@@H]1C,-,.,.,.
CCC(=NCCc1c[nH]c2ccccc12)c1c(O)n(C)c(=O)n(C)c1=O,-75,?,4.5µM,.
COc1ccccc1-c1nc(C(=O)NCC2CCCO2)cc2c1[nH]c1ccccc12 (stereo unspecified),.,8.28µM,?,9.28µM
CCCCn1c(-c2ccc(Cl)c(Cl)c2)nc2cc3[nH]c(=O)c(C(C)C)nc3cc21,-,4.7µM,-,?
CCN(CC)S(=O)(=O)c1ccc2c(c1)c(=O)c(C(=O)N1CCN(c3ccc(OC)cc3)CC1)cn2C,-,.,.,.
CN(C)CCCn1c2c3ccccc3ccc2c2oc(=O)c3ccccc3c21,-92,.,?,.
Cc1cc(C)n2nc(SCC(=O)c3cc(C)n(CC4CCCO4)c3C)nc2n1 (stereo unspecified),-70.4,?,?,?
COc1ccc(CN2C(=NC(=O)C3CCCCC3)SC3CS(=O)(=O)CC32)cc1 (stereo unspecified),-,15µM,-,?
COc1ccc(CNC(=O)c2ccc(CN3C(=O)C(C)=C(c4ccc(C)cc4)S3(=O)=O)cc2)cc1,-,.,.,.
COc1cc(OC)c(N(C)C(=O)c2c(C)oc3ncnc(N4CCCCC4)c23)cc1Cl,-,.,.,.
CC1=C(C(=O)Nc2ccccc2)C(c2ccc(C)o2)n2c(s/c(=C\c3ccco3)c2=O)=N1 (stereo unspecified),-,?,?,13µM
CC(C)c1nc2oc3c(N(C)CCO)ncnc3c2c2c1CCC2,-,0.828µM,-,?
O=C(CCC1CCCCC1)NCCN1C2=NC[C@H](Cc3ccc(O)cc3)N2C[C@H]1Cc1ccc(O)cc1,?,?,-,?
O=C(N=Nc1c(O)[nH]c2ccc(Br)cc12)c1ccccc1-n1cccc1,?,?,18µM,.
CC1=C(c2ccc(Cl)cc2)S(=O)(=O)N=C1N1CCN(c2cccc(C)c2)C(C)C1 (stereo unspecified),-,.,.,.
C#CCNC(=O)C[C@@H]1C[C@@]2(C(=O)OC)CCCCC=C2N(Cc2cccc3ccccc23)C1=O,-,.,.,.
O=C(CCCCCN1C(=O)C2C3C=CC(C3)C2C1=O)Nc1nccs1 (stereo unspecified),-,2.3µM,-,.
NS(=O)(=O)c1ccc(CCNC(=O)c2ccc3nc(CCc4ccccc4)oc3c2)cc1,-,.,.,.
O=C(CCNC(=O)c1ccc(Br)cc1)NCc1ccco1,-,-,?,-
Cc1ccc(S(=O)(=O)c2nnn3c2nc(N2CCOCC2)c2ccccc23)cc1,-,-,11.2µM,-
SMILES,HCMV inh,Pf growth 96h,HCV inhibitor,Pf growth 48h
COc1ccc(OCc2nnc(SCC(=O)N3CCCCC3)o2)cc1,-,12µM,-,-
Cc1ccc(S(=O)(=O)N2CCC(=O)N(C(COC(=O)Nc3ccccc3)Cc3ccccc3)CC2)cc1 (stereo unspecified),-,15µM,?,?
CCc1cc(=O)oc2c(C)c(OCC(=O)N3CCCc4ccccc43)ccc12,-,.,?,11.7µM
Cn1cc(C(=O)NCCc2ccccc2)c(=O)c2cc(S(=O)(=O)N3CCOCC3)ccc21,-,.,-,.
C/C(O)=c1/ccc2cccc3nc(C)nc1c23,-78.7,?,?,?
Cc1c(NC(=O)CSc2nc3ccccc3c(=O)n2C(C)C)c(=O)n(-c2ccccc2)n1C,-65,-,-,?
Cc1nc2scc(-c3ccc(Cl)cc3)c2c(=O)n1N,?,-,-,?
NS(=O)(=O)c1ccc(CCN2C(=O)/C(=C\c3ccc(Cl)cc3)SC2=S)cc1,-101.4,-,?,-
Cc1cc(C)nc(N2CCCC(C(=O)Nc3nnc(C)s3)C2)n1 (stereo unspecified),-,.,.,-
Cn1c(=O)oc2cc(S(=O)(=O)N3CCC(C(=O)N4CC=C(c5ccccc5)CC4)CC3)ccc21,-72.6,?,-,.
CN1CCN(c2ccc(S(=O)(=O)N3CCCCC3)cc2NC(=O)COc2ccc([N+](=O)[O-])cc2)CC1,-,?,?,?
COc1cccc(NC(=O)Cn2c(=O)n(CCC(=O)NCc3ccccc3OC)c(=O)c3ccccc32)c1,-,.,.,.

# Source: PubChem
